Data published in PubChem BioAssay (Tox21).
Values joined by “and” are separate entries in the source; they are usually repeats but may differ in a detail not shown here. Equal entries are not always repeated. Results filed as inconclusive are left out. Entries that show only a call come without a potency. Active and inactive are the calls of the source. Unless noted, calls follow the shape of the dose curve; as a rule, active = well fitted curve in the direction sought with a large enough effect in the repeat runs; inconclusive = weak or mixed curves; inactive = no such curve, though single readings can be large; an effect the other way counts as inactive or inconclusive.

Experiments:
[1] = molecular target: Estrogen receptor (Homo sapiens) (UniProt P03372); experiment: qHTS assay to identify small molecule antagonists of the estrogen receptor alpha (ER-alpha) signaling pathway using the BG1 cell line in the presence of 0.1 nM 17-beta-estradiol (AID 1259244); also: nearly all actives have a fitted effect of over 50% in size
Estrogen receptor (Homo sapiens), sequence (P03372 whole entry, looked up): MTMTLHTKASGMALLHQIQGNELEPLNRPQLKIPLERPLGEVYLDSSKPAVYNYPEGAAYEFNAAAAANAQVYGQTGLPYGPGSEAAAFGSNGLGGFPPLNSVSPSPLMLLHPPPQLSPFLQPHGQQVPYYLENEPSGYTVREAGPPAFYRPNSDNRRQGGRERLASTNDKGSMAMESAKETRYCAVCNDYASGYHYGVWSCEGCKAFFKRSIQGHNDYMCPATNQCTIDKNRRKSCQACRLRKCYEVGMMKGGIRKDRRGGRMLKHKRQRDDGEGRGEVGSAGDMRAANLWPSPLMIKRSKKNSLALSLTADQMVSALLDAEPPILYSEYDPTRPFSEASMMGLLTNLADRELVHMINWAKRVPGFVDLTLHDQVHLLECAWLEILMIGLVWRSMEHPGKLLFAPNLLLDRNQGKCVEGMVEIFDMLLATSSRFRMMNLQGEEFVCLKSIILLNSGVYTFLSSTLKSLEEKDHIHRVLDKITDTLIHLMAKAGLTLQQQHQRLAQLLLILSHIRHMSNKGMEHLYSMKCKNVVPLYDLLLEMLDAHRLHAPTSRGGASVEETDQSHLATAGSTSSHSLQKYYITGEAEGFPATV
Outline: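 VM7Luc4E2; 4xERE-luciferase; 0.1 nM E2 final; 22 h co-incubation, 37C; ONE-Glo luminescence after 30 min at room temperature.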

[2] = qHTS assay to identify small molecule HDAC inhibitors (AID 1259364);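 also: wild-type HCT-116 cells with endogenous class I/II HDAC activity; top concentration of the series differs between compounds; nearly all actives have a fitted effect of over 45% in size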
Outline: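 Relative class I and II HDAC activity is taken from the luminogenic signal in HCT-116 cells, with compound exposure 2 hr and reagent development 30 min at room temperature.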

[3] = qHTS assay to identify small molecule HDAC inhibitors - cell viability counter screen (AID 1259365); also: series mostly up to about 92 µM; nearly all actives have a fitted effect of over 50% in size
Outline: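 Luminescence from CellTiter-Glo, developed 30min at room temperature, reports viability of wild-type HCT-116 cells treated 2hr with compounds at 37 C and 5% CO2 after overnight plating.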

[4] = qHTS assay to identify small molecule antagonists of the sonic hedgehog signaling (Shh) pathway - cell viability counter screen (AID 1259367); also: nearly all actives have a fitted effect of over 55% in size; also: potency is read from the fitted curve at half-maximal effect
Outline: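 Cells: 3T3 Gli1-Luc, 2,000/well, 4 hr pre-incubation. Compounds in DMSO, then conditioned medium. Incubation 24 hr, 37C, 5% CO2. CellTiter-Fluor at 23 hr, 1 hr, fluorescence.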

[5] = qHTS assay to identify small molecule antagonists of the sonic hedgehog signaling (Shh) pathway (AID 1259369; calls by dose curve; also: nearly all actives have a fitted effect of over 45% in size; also: potency is read from the fitted curve at half-maximal effect)
Outline: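 Conditioned medium drives Shh signalling in 3T3Gli1-Luc cells; compounds in DMSO co-applied, 24hr at 37 C, then luciferase luminescence.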

[6] = qHTS assay to identify small molecule agonists of the androgen receptor (AR) signaling pathway in the presence of an antagonist - cell viability counter screen (AID 1259379);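 also: MDA-kb2 human breast cancer cells carrying an MMTV luciferase reporter; series mostly up to about 92 µM; nearly all actives have a fitted effect of over 25% in size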
Outline: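 A CellTiter-Fluor read-out measured viability of MDA-kb2 reporter cells (MMTV promoter with AR and GR response elements). Treatment: nilutamide 3.0uM final with compounds at 15 concentrations, 16 hr, 37C, 0% CO2.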

[7] = qHTS assay to identify small molecule antagonists of the estrogen receptor beta (ER-beta) signaling pathway - cell viability counter screen (AID 1259382); also: series mostly up to about 92 µM; nearly all actives have a fitted effect of over 55% in size
Outline: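 Agonist-stimulated (1nM E2) ER-beta-UAS-bla HEK293T cells are incubated with library compounds for 16 hr at 37C. Cell viability is then assessed in the reporter-assay wells by adding CellTiter-Glo and reading luminescence after 30 min.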

[8] = molecular target: Estrogen receptor (Homo sapiens) (UniProt P03372); experiment: qHTS assay to identify small molecule agonists of the estrogen receptor alpha (ER-alpha) signaling pathway in the presence of an antagonist (AID 1259383; calls by dose curve; also: top concentration of the series differs between compounds; nearly all actives have a fitted effect of over 15% in size)
Outline: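 Using VM7Luc4E2 cells seeded 24hr before treatment, antagonist ICI-182,780 (10.0nM final) was added, followed by compounds at 15 concentrations. Plates incubated 22hr; ONE-Glo luminescence quantified reporter activity.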

[9] = qHTS assay to identify small molecule agonists or antagonists of the thyroid stimulating hormone receptor (TSHR) signaling pathway - wild type cell line counter screen (AID 1259384; calls by dose curve)
Outline: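 Counter screen in untransfected Hek293: compounds (15-point titration, triplicate) plus phosphodiesterase inhibitor Ro20-1724 added after 18 h plating; 30 min RT. Intracellular cAMP via competitive d2/cryptate immunoassay, 1 h incubation.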

[10] = molecular target: Thyrotropin receptor (Homo sapiens) (UniProt P16473); experiment: qHTS assay to identify small molecule antagonists of the thyroid stimulating hormone receptor (TSHR) signaling pathway (AID 1259385; calls by dose curve; also: nearly all actives have a fitted effect of over 20% in size)
Thyrotropin receptor (Homo sapiens), sequence (P16473 whole entry, looked up): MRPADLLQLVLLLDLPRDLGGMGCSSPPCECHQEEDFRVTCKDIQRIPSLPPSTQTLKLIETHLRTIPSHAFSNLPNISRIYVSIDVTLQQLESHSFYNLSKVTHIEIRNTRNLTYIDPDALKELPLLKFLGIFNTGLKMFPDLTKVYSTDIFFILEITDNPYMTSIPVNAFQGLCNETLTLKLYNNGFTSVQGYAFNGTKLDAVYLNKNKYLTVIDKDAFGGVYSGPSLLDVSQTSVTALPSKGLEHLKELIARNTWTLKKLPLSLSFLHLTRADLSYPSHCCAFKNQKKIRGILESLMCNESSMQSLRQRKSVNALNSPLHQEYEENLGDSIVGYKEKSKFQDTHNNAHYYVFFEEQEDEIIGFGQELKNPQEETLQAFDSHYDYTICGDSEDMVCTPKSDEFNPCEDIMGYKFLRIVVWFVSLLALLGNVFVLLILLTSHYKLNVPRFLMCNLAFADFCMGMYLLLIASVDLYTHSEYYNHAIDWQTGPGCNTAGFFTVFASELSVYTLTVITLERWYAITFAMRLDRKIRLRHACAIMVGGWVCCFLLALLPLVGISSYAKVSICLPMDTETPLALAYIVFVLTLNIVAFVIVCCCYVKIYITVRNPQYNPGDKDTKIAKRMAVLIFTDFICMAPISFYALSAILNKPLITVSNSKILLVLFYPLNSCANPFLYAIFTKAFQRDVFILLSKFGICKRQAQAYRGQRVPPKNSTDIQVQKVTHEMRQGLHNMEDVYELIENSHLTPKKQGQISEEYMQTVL
Outline: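 Antagonist mode: compound-treated TSHR-expressing HEK293 cells were stimulated with 1.5 ng/mL TSH (final) in presence of Ro20-1724 for 30 min at RT. HTRF cAMP detection after 1 h; each compound tested at 15 concentrations, triplicate.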

[11] = qHTS assay to identify small molecule agonists of the estrogen receptor alpha (ER-alpha) signaling pathway in the presence of an antagonist - cell viability counter screen (AID 1259386);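 also: series mostly up to about 92 µM; cells exposed to compounds for 22 h at 37 °C before the viability read; nearly all actives have a fitted effect of over 30% in size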
Outline: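 ICI-182,780 at 10.0nM final accompanies the compound titration (15 concentrations, 22hr, 37C) on VM7Luc4E2 cells. The CellTiter-Fluor fluorescence readout runs in the same wells as the luciferase assay.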

[12] = molecular target: Progesterone receptor (Homo sapiens) (UniProt P06401); experiment: qHTS assay to identify small molecule agonists of the progesterone receptor (PR) signaling pathway (AID 1346784; calls by dose curve; also: nearly all actives have a fitted effect of over 30% in size)
Progesterone receptor (Homo sapiens), sequence (P06401 whole entry, looked up): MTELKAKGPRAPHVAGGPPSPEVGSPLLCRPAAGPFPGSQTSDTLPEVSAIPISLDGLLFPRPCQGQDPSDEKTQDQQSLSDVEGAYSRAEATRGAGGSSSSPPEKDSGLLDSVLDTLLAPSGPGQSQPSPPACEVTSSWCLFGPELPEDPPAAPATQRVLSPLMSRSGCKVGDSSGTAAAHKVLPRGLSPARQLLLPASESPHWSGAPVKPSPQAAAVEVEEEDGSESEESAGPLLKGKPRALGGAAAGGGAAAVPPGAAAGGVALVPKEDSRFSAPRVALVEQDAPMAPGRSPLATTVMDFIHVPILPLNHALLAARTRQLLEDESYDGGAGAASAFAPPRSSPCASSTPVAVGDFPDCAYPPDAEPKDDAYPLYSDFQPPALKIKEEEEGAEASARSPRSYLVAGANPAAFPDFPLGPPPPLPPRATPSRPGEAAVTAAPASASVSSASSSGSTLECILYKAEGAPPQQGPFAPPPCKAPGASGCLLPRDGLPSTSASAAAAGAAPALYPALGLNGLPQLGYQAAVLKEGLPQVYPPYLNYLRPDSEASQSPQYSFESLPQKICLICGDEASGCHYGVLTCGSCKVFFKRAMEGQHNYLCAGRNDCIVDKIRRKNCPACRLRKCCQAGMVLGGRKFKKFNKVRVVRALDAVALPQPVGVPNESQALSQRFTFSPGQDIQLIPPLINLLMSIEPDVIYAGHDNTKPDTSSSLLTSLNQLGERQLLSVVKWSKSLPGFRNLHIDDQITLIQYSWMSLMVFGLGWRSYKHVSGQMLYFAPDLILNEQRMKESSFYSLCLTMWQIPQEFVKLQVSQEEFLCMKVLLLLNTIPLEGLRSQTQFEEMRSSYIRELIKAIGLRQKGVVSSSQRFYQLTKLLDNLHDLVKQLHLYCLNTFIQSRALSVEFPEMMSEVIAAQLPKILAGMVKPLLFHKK
Outline: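 Beta-lactamase reporter read-out: after 16 hr compound treatment at 37C and a further 2 hr at room temperature with LiveBLAzer B/G FRET substrate, fluorescence was measured in PR-UAS-bla HEK 293T cells grown in 2% charcoal-stripped serum.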

[13] = molecular target: Progesterone receptor (Homo sapiens) (UniProt P06401); experiment: qHTS assay to identify small molecule antagonists of the progesterone receptor (PR) signaling pathway (AID 1346795; active = well fitted inhibition curve with a large enough effect in the signal ratio in the repeat runs, not every such curve was filed as active; the % refers to the signal ratio; also: potency is read from the fitted curve at half-maximal effect)
Outline: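 Read-out is fluorescence from the LiveBLAzer B/G FRET substrate, cleaved by a UAS-controlled beta-lactamase in PR-UAS-bla HEK293T cells after 16 hr exposure to compound plus 1 nM promegestone (final), followed by 2 hr at room temperature.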

[14] = qHTS assay to identify small molecule agonists of the sonic hedgehog signaling (Shh) pathway - cell viability counter screen (AID 1259366); also: nearly all actives have a fitted effect of over 50% in size
Outline: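 Cytotoxicity counter screen run in the same wells as the Shh reporter assay. NIH/3T3 cells carrying a Gli1 response element–driven luciferase were treated with DMSO-dissolved compounds for 24hr, and live-cell protease activity was measured with CellTiter-Fluor.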

[15] = qHTS assay to identify small molecule agonists of the sonic hedgehog signaling (Shh) pathway (AID 1259368; calls by dose curve;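 also: NIH/3T3-derived 3T3Gli1-Luc cells carrying a stable Gli1-driven firefly luciferase reporter; series mostly up to about 92 µM; nearly all actives have a fitted effect of over 15% in size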)
Outline: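 Mouse fibroblast (NIH/3T3) reporter cells with stably integrated Gli1-Luc were treated 24 hr with compound; firefly luciferase luminescence served as the read-out.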

[16] = molecular target: Estrogen receptor beta (Homo sapiens) (UniProt Q92731); experiment: qHTS assay to identify small molecule agonists of the estrogen receptor beta (ER-beta) signaling pathway (AID 1259377; active = well fitted activation curve with a large enough effect in the signal ratio in the repeat runs, not every such curve was filed as active; the % refers to the signal ratio)
Estrogen receptor beta (Homo sapiens), sequence (Q92731 whole entry, looked up): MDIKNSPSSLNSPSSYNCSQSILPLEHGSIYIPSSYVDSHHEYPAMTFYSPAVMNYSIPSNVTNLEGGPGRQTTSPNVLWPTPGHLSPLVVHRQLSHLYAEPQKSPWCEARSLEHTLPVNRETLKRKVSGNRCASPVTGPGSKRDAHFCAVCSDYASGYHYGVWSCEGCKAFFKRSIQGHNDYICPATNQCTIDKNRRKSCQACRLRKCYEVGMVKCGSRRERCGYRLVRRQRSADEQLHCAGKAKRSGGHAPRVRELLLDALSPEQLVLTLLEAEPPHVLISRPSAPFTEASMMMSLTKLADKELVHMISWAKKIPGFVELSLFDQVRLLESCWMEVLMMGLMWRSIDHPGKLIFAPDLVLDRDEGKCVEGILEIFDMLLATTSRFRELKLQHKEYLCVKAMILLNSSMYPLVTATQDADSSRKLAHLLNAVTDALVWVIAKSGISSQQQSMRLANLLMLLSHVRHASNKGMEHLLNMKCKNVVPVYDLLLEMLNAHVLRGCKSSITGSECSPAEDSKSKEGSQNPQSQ
Outline: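 HEK293T ER-beta-UAS-bla; 2% charcoal-stripped FBS; cells pre-incubated 6 hr, compound 16 hr, 37C/5% CO2; LiveBLAzer B/G FRET substrate 2 h RT; fluorescence intensity read.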

[17] = molecular target: Estrogen receptor beta (Homo sapiens) (UniProt Q92731); experiment: qHTS assay to identify small molecule antagonists of the estrogen receptor beta (ER-beta) signaling pathway (AID 1259378; active = well fitted inhibition curve with a large enough effect in the signal ratio in the repeat runs, not every such curve was filed as active; the % refers to the signal ratio)
Outline: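 Antagonist mode: compounds added to beta-lactamase reporter HEK293T ER-beta-UAS cells stimulated with E2 (1nM final), 16 hr at 37C. LiveBLAzer B/G FRET substrate, 2 hours room temperature, fluorescence read-out.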

[18] = qHTS assay to identify small molecule agonists of the estrogen receptor beta (ER-beta) signaling pathway - cell viability counter screen (AID 1259380); also: nearly all actives have a fitted effect of over 30% in size; also: potency is read from the fitted curve at half-maximal effect
Outline: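 Cells used were ER-beta-UAS-bla HEK293T in medium with 2% charcoal-stripped FBS. They were treated for 16 hr at 37C. Viability came from CellTiter-Glo luminescence.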

[19] = molecular target: Androgen receptor (Homo sapiens) (UniProt P10275); experiment: qHTS assay to identify small molecule agonists of the androgen receptor (AR) signaling pathway in the presence of an antagonist (AID 1259381; calls by dose curve; also: nearly all actives have a fitted effect of over 15% in size)
Androgen receptor (Homo sapiens), sequence (P10275 whole entry, looked up): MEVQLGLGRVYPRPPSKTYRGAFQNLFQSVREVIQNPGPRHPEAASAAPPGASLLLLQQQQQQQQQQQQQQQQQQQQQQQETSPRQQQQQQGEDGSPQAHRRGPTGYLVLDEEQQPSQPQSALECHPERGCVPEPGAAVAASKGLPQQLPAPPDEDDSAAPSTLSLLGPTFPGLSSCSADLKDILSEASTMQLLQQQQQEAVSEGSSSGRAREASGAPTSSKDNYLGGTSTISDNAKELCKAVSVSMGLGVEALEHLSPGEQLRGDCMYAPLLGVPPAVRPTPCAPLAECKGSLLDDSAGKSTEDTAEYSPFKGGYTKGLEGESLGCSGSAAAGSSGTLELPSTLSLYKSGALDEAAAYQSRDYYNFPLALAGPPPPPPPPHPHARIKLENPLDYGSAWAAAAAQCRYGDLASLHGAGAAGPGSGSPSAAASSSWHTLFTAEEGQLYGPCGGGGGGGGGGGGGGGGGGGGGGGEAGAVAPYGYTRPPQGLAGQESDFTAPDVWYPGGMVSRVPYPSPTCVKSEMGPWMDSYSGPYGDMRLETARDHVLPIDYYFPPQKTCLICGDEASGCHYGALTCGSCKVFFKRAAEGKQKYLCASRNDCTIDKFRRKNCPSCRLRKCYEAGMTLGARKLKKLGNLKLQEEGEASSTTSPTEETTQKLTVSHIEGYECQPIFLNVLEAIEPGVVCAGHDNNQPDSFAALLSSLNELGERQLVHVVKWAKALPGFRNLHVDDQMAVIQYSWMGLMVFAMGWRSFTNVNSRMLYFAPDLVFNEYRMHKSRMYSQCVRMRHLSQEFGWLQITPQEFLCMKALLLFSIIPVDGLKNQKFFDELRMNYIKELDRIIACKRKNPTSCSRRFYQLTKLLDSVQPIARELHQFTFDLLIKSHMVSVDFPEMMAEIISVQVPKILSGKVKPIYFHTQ
Outline: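 Using human MDA-kb2 cells with an MMTV promoter–luciferase construct (AR and GR response elements), agonist activity is scored under 3.0uM nilutamide (final) co-treatment; 16hr incubation, 37C, luminescence readout via ONE-Glo.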

Row | Structure (SMILES) | Potency [1] | Potency [2] | outcome [3] | Potency [4] | Potency [5] | Potency [6] | Potency [7] | Potency [8] | Potency [9] | Potency [10] | Potency [11] | outcome [12] | Potency [13] | Potency [14] | outcome [15] | Potency [16] | Potency [17] | Potency [18] | Potency [19]
1 | Cn1sccc1=O | inactive | inactive | inactive | 27.3 µM (active) | 12.2 µM (active) and 3.06 µM (active) | inactive | inactive | inactive | inactive | inactive | inactive | inactive | inactive |  |  |  |  |  | 
2 | C=C(C)C(=O)OC(C)C | inactive | inactive | inactive |  | inactive | inactive | inactive | inactive | inactive | inactive | inactive | inactive |  | inactive | inactive | inactive | inactive | inactive | inactive
3 | O=c1[nH]cnc2ccccc12 | inactive | inactive | inactive | inactive | inactive | inactive | inactive | inactive | inactive | inactive | inactive |  |  |  | inactive | inactive |  | inactive | 
4 | COc1ccc(OC)c(OC)c1 | inactive | inactive | inactive | inactive | inactive | inactive | inactive | inactive |  | inactive | inactive | inactive | inactive |  | inactive |  | inactive | inactive | 
5 | CCCCCCCCCCCCC(=O)O | inactive | inactive | inactive |  | 2.74 µM (active) | inactive |  | inactive |  | inactive | inactive |  | inactive | inactive | inactive |  |  | 54.6 µM (active) | 
6 | OCCC1CCCCN1 (stereo unspecified) | inactive | inactive | inactive |  | inactive | inactive | inactive | inactive | inactive | inactive | inactive | inactive | inactive | inactive | inactive | inactive | inactive |  | 
7 | CCCCCCCCC(CO)CCCCCC (stereo unspecified) | inactive | inactive | inactive | inactive | inactive | inactive | inactive | inactive | inactive | inactive | inactive | inactive | inactive | inactive |  | inactive | inactive | inactive | 
8 | NCCCOCCOCCOCCCN | inactive | inactive | inactive |  |  |  |  | inactive | inactive | inactive | inactive | inactive |  |  | inactive |  |  |  | 
9 | CCC(C)N(C)C(=O)c1cc2ccccc2c(-c2ccccc2Cl)n1 (stereo unspecified) | inactive | inactive | inactive |  | inactive | inactive | inactive | inactive | inactive | inactive | inactive | inactive |  |  | inactive |  |  |  | inactive
10 | CCCCCCCCCO | inactive | inactive | inactive | inactive | inactive | inactive | inactive | inactive |  | inactive | inactive | inactive |  | inactive |  | inactive | inactive |  | 
11 | CC(=O)OCCc1ccccc1 | inactive | inactive | inactive |  | inactive | inactive | inactive | inactive | inactive | inactive | inactive |  |  | inactive | inactive |  |  | inactive | 
12 | CCCCCCCCCCCCCCC1CO1 (stereo unspecified) | inactive | inactive | inactive | inactive | inactive | inactive | inactive | inactive | inactive | inactive | inactive | inactive | inactive |  | inactive | inactive | inactive | inactive | 
13 | CCCCC(CC)COCCCN (stereo unspecified) | inactive | inactive | inactive |  | inactive | inactive |  | inactive | inactive | inactive |  | inactive |  | inactive | inactive |  |  |  | 
14 | Cc1ncsc1CCO | inactive | inactive | inactive | inactive | inactive | inactive | inactive | inactive | inactive | inactive | inactive |  |  |  | inactive | inactive | inactive | inactive | 
15 | CC1=CC(=O)/C(=C(/C)O)C(=O)O1 | inactive | inactive | inactive | inactive | inactive | inactive | inactive | inactive | inactive | inactive | inactive | inactive | inactive | inactive |  | inactive | inactive | inactive | 
16 | CCCCCCc1ccc(N)cc1 | inactive | inactive | inactive | inactive | inactive | inactive | inactive | inactive | inactive | inactive | inactive |  |  |  | inactive | inactive |  |  | inactive
17 | CCCCOCCOCCOCCOCCO | inactive | inactive | inactive |  | inactive | inactive | inactive | inactive | inactive | inactive | inactive | inactive |  | inactive | inactive | inactive | inactive |  | 
18 | CCCCOC(=O)c1ccccc1C(=O)OCC(CC)CCCC (stereo unspecified) | inactive | inactive | inactive | inactive | inactive | inactive | inactive | inactive |  | inactive | inactive | inactive | 48.6 µM (active) |  |  | inactive |  | inactive | 
